# Assay results published in paper PMC9838217, “Structure of SALL4 zinc finger domain reveals link between AT-rich DNA binding and Okihiro syndrome”.
# Substitutions are numbered along the chain they refer to.
# Assays:
# Experiment in all cases: HT-SELEX; high values mean tight binding
# Conditions in all cases: protein: recombinant; vector His6-GST; dsDNA, one strand shown
# SALL4 ZFC4 WT (HT-SELEX) = molecular target: T1, SALL4 ZFC4 WT (HT-SELEX) (Mus musculus, UniProt Q8BX22 870-940)
# T1 sequence: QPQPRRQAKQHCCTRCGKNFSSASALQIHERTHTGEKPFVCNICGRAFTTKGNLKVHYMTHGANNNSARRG
# Procedure, shortened: (§1)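 Purified recombinant mouse SALL4 zinc finger cluster 4 (residues 870–940, 1 µg) was incubated with library DNA (1.5 µg first cycle, 200 ng later) in 100 µl of 10 mM Tris–HCl pH 7.5, 50 mM NaCl, poly(dI-dC) and DTT for 10 min at room temperature, with Ni2+ bead capture and reselection for up to 6 cycles in triplicate. MiSeq reads were scanned for 6-mers. Binding signal is each canonical k-mer's read fraction as fold change relative to the initial random library.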
# [1] = molecular target: T2, SALL4 ZFC4 R900W (HT-SELEX) (Mus musculus, UniProt Q8BX22 870-940, R900W)
# T2 sequence: T1 sequence with R31W
# Procedure, shortened: as §1
# [2] = molecular target: T3, SALL4 ZFC4 G921D (HT-SELEX) (Mus musculus, UniProt Q8BX22 870-940, G921D)
# T3 sequence: T1 sequence with G52D
# Procedure, shortened: as §1
Sequence,binding signal (SALL4 ZFC4 WT (HT-SELEX)) [fold-change vs cycle 0],binding signal [1] [fold-change vs cycle 0],binding signal [2] [fold-change vs cycle 0]
AGTCCG,0.333 ± 0.0345,0.404 ± 0.0391,0.533 ± 0.0458
CAATCC,0.816 ± 0.0436,0.939 ± 0.0312,0.973 ± 0.0236
CCTGTA,0.809 ± 0.0421,0.915 ± 0.0586,0.974 ± 0.0591
GAGCTC,0.338 ± 0.0166,0.439 ± 0.0575,0.585 ± 0.0582
CAGTCA,0.794 ± 0.0288,0.925 ± 0.0192,0.946 ± 0.028
TATACA,2.08 ± 0.107,1.99 ± 0.114,1.77 ± 0.145
CCTCAG,0.494 ± 0.0292,0.591 ± 0.0293,0.666 ± 0.0425
AAATCA,1.98 ± 0.081,1.8 ± 0.0687,1.7 ± 0.128
CCCAGA,0.431 ± 0.0214,0.51 ± 0.0216,0.583 ± 0.0525
AACGTT,1.19 ± 0.0242,1.33 ± 0.0216,1.24 ± 0.0303
ATCTAG,1.35 ± 0.0842,1.48 ± 0.0373,1.41 ± 0.108
AATGGT,1.28 ± 0.0798,1.35 ± 0.0595,1.32 ± 0.061
GCCTAC,0.304 ± 0.0224,0.368 ± 0.00435,0.499 ± 0.0602
CAGTCG,0.32 ± 0.0306,0.389 ± 0.0206,0.497 ± 0.0334
GCGATA,0.515 ± 0.0117,0.534 ± 0.0163,0.668 ± 0.0315
TCTGCA,0.609 ± 0.0257,0.678 ± 0.019,0.747 ± 0.0393
AGATAC,1.32 ± 0.0304,1.44 ± 0.052,1.4 ± 0.118
AAGCTA,1.18 ± 0.0764,1.3 ± 0.0578,1.28 ± 0.0869

Sequence,binding signal (SALL4 ZFC4 WT (HT-SELEX)) [fold-change vs cycle 0],binding signal [1] [fold-change vs cycle 0],binding signal [2] [fold-change vs cycle 0]
CAGAAG,0.787 ± 0.03,0.933 ± 0.0195,0.93 ± 0.0319
AAAAAG,1.57 ± 0.0619,1.68 ± 0.0943,1.52 ± 0.129
CAGACC,0.367 ± 0.0114,0.461 ± 0.0322,0.553 ± 0.0477
ATAATC,2.69 ± 0.205,2.05 ± 0.113,1.81 ± 0.145
AAGAAA,2.03 ± 0.13,2.08 ± 0.193,1.78 ± 0.233
AAGTGT,1.24 ± 0.0333,1.35 ± 0.0203,1.3 ± 0.0159
CATGTA,1.28 ± 0.0897,1.37 ± 0.0595,1.35 ± 0.123
AATATA,4.74 ± 0.532,2.49 ± 0.212,2.16 ± 0.28
AAGTGG,0.762 ± 0.0311,0.891 ± 0.0548,0.909 ± 0.0639
CAGTTC,0.794 ± 0.00773,0.912 ± 0.0408,0.935 ± 0.0458
AGCGAT,0.553 ± 0.0342,0.644 ± 0.0243,0.766 ± 0.0387
TACTCA,1.43 ± 0.0381,1.5 ± 0.0664,1.42 ± 0.0998
AAGAGG,0.855 ± 0.0331,1.01 ± 0.0625,0.999 ± 0.0313
AAGTAT,2.21 ± 0.135,2.14 ± 0.158,1.87 ± 0.204
CGAAGA,0.723 ± 0.0365,0.802 ± 0.0443,0.859 ± 0.0315
ACGGAT,0.764 ± 0.0238,0.855 ± 0.00544,0.887 ± 0.0254
AAGGCT,0.61 ± 0.0387,0.726 ± 0.0643,0.8372 ± 0.00507
ACCCAC,0.443 ± 0.0307,0.506 ± 0.0282,0.606 ± 0.0557
